In the antibiotic and cytotoxicity screens of Wong et al. (2023):
About 3,300 (8.5%) of roughly 39,000 compounds were called active. The sample as a whole holds a higher share of actives than the screen did.

Test system: HepG2
Assay: cytotoxicity call (relative viability < 0.9)
Settings: 10 µM

Row | Structure (SMILES) | cytotoxicity call
1 | C[C@@H]1CN([C@@H](C)CO)C(=O)c2cccc(NC(=O)c3nc4ccccc4s3)c2O[C@@H]1CN(C)Cc1ccc(C(=O)Nc2ccccc2N)cc1 | active
2 | C[C@@H]1CN([C@@H](C)CO)C(=O)c2cc(NC(=O)Nc3ccc4c(c3)OCO4)ccc2O[C@@H](C)CCCCO[C@H]1CN(C)Cc1ccncc1 | inactive
3 | COCC(=O)N(C)C[C@@H]1Oc2cc(-c3ccc(C#N)cc3)ccc2S(=O)(=O)N([C@H](C)CO)C[C@H]1C | inactive
4 | C[C@H]1CCCCO[C@H](CN(C)Cc2ccc(Cl)c(Cl)c2)[C@@H](C)CN([C@@H](C)CO)C(=O)c2cc(NC(=O)Cc3ccccc3)ccc2O1 | active
5 | C[C@@H]1CN([C@@H](C)CO)C(=O)c2cc(NC(=O)Cn3cnnn3)ccc2O[C@H]1CN(C)S(=O)(=O)c1cn(C)cn1 | inactive
6 | Cc1oc(C(C)(C)C)cc1C(=O)Nc1ccc(C(C)C)cc1 | inactive
7 | C[C@H](CO)N1C[C@H](C)[C@@H](CN(C)C(=O)Nc2ccccc2)Oc2ccc(NS(=O)(=O)c3cn(C)cn3)cc2C1=O | inactive
8 | Cc1cc(C(=O)Nc2cccc3c2O[C@@H](CN(C)Cc2ccc(Oc4ccccc4)cc2)[C@@H](C)CN([C@@H](C)CO)C3=O)n(C)n1 | inactive
9 | CCCCCCc1ccc(O)cc1O.Nc1c2ccccc2nc2ccccc12 | active
10 | C[C@H]1CN([C@@H](C)CO)C(=O)c2cc(C#Cc3cccnc3)cnc2O[C@H]1CN(C)S(=O)(=O)c1ccccc1F | inactive
11 | C[C@H](CO)N1C[C@H](C)[C@H](CN(C)S(=O)(=O)c2cccc(F)c2)Oc2ncc(C#CC3CCCC3)cc2C1=O | inactive
12 | COc1ccc(NC(=O)Nc2ccc3c(c2)C(=O)N([C@H](C)CO)C[C@H](C)[C@@H](CN(C)Cc2ccccc2)OCCCC[C@@H](C)O3)cc1 | inactive
13 | C[C@@H]1CCCCO[C@@H](CN(C)C(=O)NC2CCCCC2)[C@H](C)CN([C@@H](C)CO)C(=O)c2cc(NC(=O)c3ccncc3)ccc2O1 | inactive
14 | CNC(=O)C[C@H]1CC[C@H]2[C@@H](COC[C@H](O)CN2C(=O)Nc2ccc3c(c2)OCO3)O1 | inactive
15 | C[C@@H]1CN([C@H](C)CO)S(=O)(=O)c2ccc(C#Cc3ccc(F)cc3)cc2O[C@H]1CN(C)S(C)(=O)=O | inactive
16 | C[C@@H]1CN([C@H](C)CO)C(=O)c2cc(N(C)C)ccc2O[C@@H](C)CCCCO[C@@H]1CN(C)S(C)(=O)=O | inactive
17 | COc1ccc(NC(=O)Nc2ccc3c(c2)C(=O)N([C@@H](C)CO)C[C@@H](C)[C@@H](CN(C)Cc2ccc(-c4ccccc4)cc2)O3)cc1 | active
18 | Cc1ccc(S(=O)(=O)N[C@@H](Cc2ccccc2)C(=O)NCCCn2cc(CN3C(=O)COC[C@H]3c3ccccc3)nn2)cc1 | inactive
19 | CC(=O)N[C@H]1[C@H](O/N=[N+](\[O-])N2CCCC2)O[C@H](CO)[C@@H](O)[C@@H]1O | inactive
20 | Cc1ccc(S(=O)(=O)Nc2cc([C@@H](C(=O)OC(C)C)C(=O)C(F)(F)F)c(O)c3ccccc23)c(C)c1 | inactive
21 | COc1ccc(NC(=O)Nc2ccc3c(c2)C(=O)N([C@@H](C)CO)C[C@@H](C)[C@@H](CN(C)C(=O)C2CCCCC2)OCCCC[C@@H](C)O3)cc1 | inactive
22 | O=C(/C=C/c1ccccc1)c1ccc(O[C@@H]2O[C@H](CO)[C@@H](O)[C@H](O)[C@H]2O)cc1O | inactive

Row | Structure (SMILES) | cytotoxicity call
23 | Cc1ccc(S(=O)(=O)N(C)C[C@H]2Oc3ccc(NC(=O)CCN4CCOCC4)cc3CC(=O)N([C@H](C)CO)C[C@@H]2C)cc1 | inactive
24 | NNC(=S)NCc1ccc(F)cc1 | inactive
25 | Cc1noc(C)c1NC(=O)N(C)C[C@H]1Oc2ccc(NS(C)(=O)=O)cc2C(=O)N([C@@H](C)CO)C[C@H]1C | inactive
26 | N[C@@H](Cc1ccc(F)cc1)C(=O)O | inactive
27 | NCc1ccc(-c2ccc(Br)cc2)cc1 | inactive
28 | C[C@@H]1CN([C@H](C)CO)C(=O)c2cccc(NC(=O)Nc3ccc(C(F)(F)F)cc3)c2O[C@@H]1CN(C)CC1CCCCC1 | active
29 | Cc1ccc(S(=O)(=O)Nc2ccc3c(c2)CC(=O)N([C@@H](C)CO)C[C@H](C)[C@@H](CN(C)Cc2ccc(Oc4ccccc4)cc2)O3)cc1 | active
30 | COc1ccc(CN(C)C[C@H]2OCCCC[C@H](C)Oc3ccc(NC(=O)Nc4ccc5c(c4)OCO5)cc3C(=O)N([C@H](C)CO)C[C@H]2C)cc1 | inactive
31 | COc1ccc(CN2C[C@H](C)[C@@H](OC)CN(C)C(=O)c3cc(NC(=O)c4nc5ccccc5s4)ccc3OC[C@@H]2C)cc1 | inactive
32 | NC(=S)CS(=O)(=O)c1ccccn1 | inactive
33 | COC(=O)[C@@H](N)Cc1ccc(O)c(O)c1 | inactive
34 | C=C(CO)C(=O)O[C@H]1C[C@@]2(C)OC(=O)/C(=C/C)[C@]2(O)CC[C@@]2(C)CC(=O)[C@]1(C(=C)C(=O)OC)O2 | inactive
35 | CC1=CC(=O)N(c2ccn(C)n2)C1=O | inactive
36 | CCOc1ccc(CO[C@@H]2O[C@H](CO)[C@@H](O)[C@H](O)[C@H]2NC(C)=O)cc1OC | active
37 | C[C@H](CO)N1C[C@H](C)[C@@H](CN(C)Cc2ccc(C(F)(F)F)cc2)Oc2ccc(NC(=O)Nc3ccc(F)cc3)cc2C1=O | active
38 | C[C@@H]1CCCCO[C@@H](CN(C)Cc2ccc(Cl)c(Cl)c2)[C@H](C)CN([C@H](C)CO)C(=O)c2cc(NC(=O)Cc3ccccc3)ccc2O1 | inactive
39 | Cc1ccc(S(=O)(=O)n2cc([C@@H]3CC(=O)N(C(=O)OCc4ccccc4)[C@@H]3C(=O)Nc3cccc4cccnc34)c3ccccc32)cc1 | inactive
40 | Cc1noc(C)c1S(=O)(=O)N(C)C[C@H]1Oc2ccc(NS(C)(=O)=O)cc2CC(=O)N([C@@H](C)CO)C[C@@H]1C | inactive
41 | C[C@@H]1CN([C@H](C)CO)C(=O)c2cc(NC(=O)Cn3cnnn3)ccc2O[C@H]1CN(C)C(=O)Nc1cccc2ccccc12 | active
42 | COCC(=O)Nc1ccc2c(c1)OC[C@H](C)N(C(=O)Cc1cccnc1)C[C@@H](C)[C@H](OC)CN(C)C2=O | inactive
43 | CCOC(=O)C(CCc1ccccc1)NC1CCc2ccccc2N(CC(=O)O)C1=O.Cl (stereo unspecified) | inactive
44 | COc1ccc(NC(=O)Nc2cccc3c2O[C@@H](CN(C)Cc2ccc(-c4ccccc4)cc2)[C@H](C)CN([C@@H](C)CO)C3=O)cc1 | inactive

Row | Structure (SMILES) | cytotoxicity call
45 | COc1ccc(CN(C)C[C@@H]2OCCCC[C@@H](C)Oc3ccc(NC(=O)Nc4c(C)noc4C)cc3C(=O)N([C@@H](C)CO)C[C@@H]2C)cc1 | inactive
46 | CO[C@H]1CN(C)C(=O)c2cc(NC(=O)NC(C)C)ccc2OC[C@H](C)N(Cc2ccc(-c3ccccn3)cc2)C[C@@H]1C | active
47 | C[C@H](CO)N1C[C@H](C)[C@@H](CN(C)C)OCCCC[C@H](C)Oc2ccc(NC(=O)Nc3cccc4ccccc34)cc2C1=O | inactive
48 | C[C@H]1CCCCO[C@H](CN(C)C(=O)Nc2ccc3c(c2)OCO3)[C@@H](C)CN([C@@H](C)CO)C(=O)c2cc(NC(=O)Nc3ccc(C(F)(F)F)cc3)ccc2O1 | inactive
49 | CCCCc1oc2ccccc2c1C(=O)c1cc(I)c(OCCN(CC)CC)c(I)c1 | active
50 | COc1ccc(CN(C)C[C@H]2Oc3c(NC(=O)c4ccc(-c5nccs5)cc4)cccc3C(=O)N([C@@H](C)CO)C[C@H]2C)cc1 | inactive
51 | C[C@H](CO)N1C[C@H](C)[C@@H](CN(C)Cc2ccccc2)OCCCC[C@H](C)Oc2ccc(NC(=O)NC3CCCCC3)cc2C1=O | inactive
52 | O=C(C[C@@H]1C[C@@H]2c3cc(NC(=O)C4CCOCC4)ccc3O[C@@H]2[C@H](CO)O1)NCc1ccc2c(c1)OCO2 | inactive
53 | C[C@@H]1CN([C@@H](C)CO)C(=O)c2cccc(NC(=O)Nc3ccc(C(F)(F)F)cc3)c2O[C@H]1CN(C)Cc1ccc(C(=O)Nc2ccccc2N)cc1 | active
54 | O=C(C1=C[C@@H](c2csc3ccccc23)C[C@@H](OCc2ccc(CO)cc2)O1)N1CCN(Cc2ccc3c(c2)OCO3)CC1 | active
55 | C[C@@H]1CN([C@H](C)CO)C(=O)c2cccc(NC(=O)c3cnccn3)c2O[C@@H]1CN(C)S(=O)(=O)c1cccs1 | inactive
56 | C[C@@H]1CCCCO[C@@H](CN(C)Cc2ccc3c(c2)OCO3)[C@@H](C)CN([C@H](C)CO)C(=O)c2cc(NC(=O)NC3CCCCC3)ccc2O1 | inactive
57 | C=CCn1c(O)c(C#N)c(C)cc1=O | inactive
58 | N=C(N)c1ccc(C(N)=O)cc1 | inactive
59 | COc1ccc(C=CC(=O)c2ccccc2)cc1 | active
60 | C[C@@H]1CN([C@H](C)CO)C(=O)c2cccc(NS(=O)(=O)c3ccc(Cl)cc3)c2O[C@H]1CN(C)Cc1ccc(Cl)c(Cl)c1 | inactive
61 | COC(=O)C[C@H]1CC[C@@H]2[C@H](COC[C@@H](O)CN2S(=O)(=O)c2ccccc2C)O1 | inactive
62 | C[C@@H]1CCCCO[C@H](CN(C)Cc2ccc(C(=O)O)cc2)[C@H](C)CN([C@H](C)CO)C(=O)c2cc(NC(=O)Nc3cccc4ccccc34)ccc2O1 | inactive
63 | C[C@@H]1CN([C@@H](C)CO)S(=O)(=O)c2ccc(C#CC3CC3)cc2O[C@H]1CN(C)C(=O)Cc1ccncc1 | inactive
64 | COc1ccc(S(=O)(=O)N2C[C@H](O)COC[C@H]3O[C@H](CC(=O)NCc4ccc(Cl)c(Cl)c4)CC[C@@H]32)cc1 | inactive
65 | C[C@H](NC(=O)C[C@H]1C[C@@H]2c3cc(NC(=O)Nc4ccc(C(F)(F)F)cc4)ccc3O[C@@H]2[C@@H](CO)O1)c1ccccc1 | inactive
66 | C[C@@H]1CCCCO[C@@H](CN(C)S(=O)(=O)c2ccccc2)[C@H](C)CN([C@H](C)CO)C(=O)c2cc(NC(=O)Nc3ccc(C(F)(F)F)cc3)ccc2O1 | inactive
